Compound activity: PubChem BioAssay, several laboratories
Compounds with a hit are over-represented: about 3% of the library has one in this group of screens.
CHT PAM – CHT positive allosteric modulators, primary screen, cell-based, membrane potential dye, choline EC20; High affinity choline transporter 1 (Homo sapiens), Q9GZV3; CHT-expressing cells; hits give high values; LV-AA mutant CHT in HEK293 cells; B-score at 10 µM; actives 0.49% (n = 310,000); AID 488977, 2010;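 active means initial fluorescence not abnormally high and integrated response B-score, plate-corrected, over 3 SD above library mean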
Target sequence (Q9GZV3 whole entry, looked up): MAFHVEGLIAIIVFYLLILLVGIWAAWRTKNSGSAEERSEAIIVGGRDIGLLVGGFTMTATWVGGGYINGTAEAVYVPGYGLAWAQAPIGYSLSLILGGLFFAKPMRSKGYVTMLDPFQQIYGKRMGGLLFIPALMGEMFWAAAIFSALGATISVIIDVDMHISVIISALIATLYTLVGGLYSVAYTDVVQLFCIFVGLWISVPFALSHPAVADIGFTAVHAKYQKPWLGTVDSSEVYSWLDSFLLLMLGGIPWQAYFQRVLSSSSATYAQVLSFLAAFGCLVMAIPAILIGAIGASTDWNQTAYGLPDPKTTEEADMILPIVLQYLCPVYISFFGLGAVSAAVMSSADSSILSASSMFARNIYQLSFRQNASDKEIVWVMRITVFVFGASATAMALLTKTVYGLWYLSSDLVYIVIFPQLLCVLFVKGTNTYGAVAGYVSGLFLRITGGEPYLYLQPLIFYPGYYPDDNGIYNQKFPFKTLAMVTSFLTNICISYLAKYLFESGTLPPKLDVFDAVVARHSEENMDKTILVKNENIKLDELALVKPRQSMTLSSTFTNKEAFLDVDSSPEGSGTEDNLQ
NALP1 yeast inh – NALP1 inflammasome inhibitors in reconstituted yeast, colorimetric, S. cerevisiae, triplicate retest; S. cerevisiae NALP1/ASC/caspase-1 growth, X-gal OD620, 72 h; inhibition, % at 10 µM; actives 0.61% (n = 280,000); AID 2071, 2009; in the data active means inhibition mostly above about 24%, no sharp cut-off; inactive means mostly below about 32%
NALP3 yeast inh – NALP3 inflammasome inhibitors in reconstituted yeast, primary screen, luminescence, uHTS; Yeast reconstituted NLRP3/ASC/caspase-1, beta-gal luminescence, 24 h; inhibition, % at 10 µM; actives 0.39% (n = 330,000); AID 2825, 2010;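 active means inhibition of 50% or more; inactive means inhibition below 50%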
Bfl-1 A1 inh – caspase 3/7 activation in MEF A1-2A-BIM cells, primary screen, A1 inhibitor project, cell-based, luminescence, HTS. Caspase-Glo 3/7 luminescence, 3 h; percent of clofoctol response, vehicle zero. caspase activation, % (no concentration beside the values). actives 0.066% (n = 330,000). AID 2462, 2010;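 active means over half of replicate activation scores above 10%, or exactly half above 10 with the replicate mean above 10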
SUMO Mot1 rescue – yeast Mot1-301 growth rescue at high temperature, primary screen, SUMOylation pathway inhibitor project, S. cerevisiae, ATP luminescence, 38.5C; S. cerevisiae Mot1-301 growth rescue; percent above DMSO median, 100 means doubled; growth rescue, % at 18.8 µM; actives 1% (n = 320,000);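 active means every valid replicate shows activation above 250% relative to neutral control wells; inactive means the rest, any valid replicate at or below 250%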
CHT inh – inhibitors of human choline transporter CHT; CHT-expressing cells, membrane potential dye, choline response; hits give low values; AID 488975, 2010; actives 0.86% (n = 310,000); B-score at 10 µM;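 active means B-score over 3 SD under the library average, and starting fluorescence ratio not unusually high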;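 further: choline stimulus applied at its EC90 after an EC20 pre-addition; B-score computed on integrated fluorescence ratio after choline addition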
Mot1 SUMO dose – growth restoration of Mot1-301 yeast on galactose, dose response, SUMO pathway inhibitor project, whole organism, S. cerevisiae, ATP luminescence, cherry-picked samples; shares compounds with SUMO Mot1 rescue; S. cerevisiae Mot1-301 galactose growth, 24 h; -100 = growth of slx-deleted rescue strain; growth activity, percent, % at 42 µM; 2,300 tested, under 10 active; AID 493004, 2010;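 active means Signal drops as the depositor expects, and the fitted half-maximal dose is no more than ten times the top valid tested dose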;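 further: more negative values mean stronger growth rescue toward the control strain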
Hits are given with their value; . = inactive; / = no result given; + = active, no number.

SMILES | CHT PAM | NALP1 yeast inh | NALP3 yeast inh | Bfl-1 A1 inh | SUMO Mot1 rescue | CHT inh | Mot1 SUMO dose
O=C(CN1CCN(c2ccccc2F)CC1)Nc1nnc(C(F)(F)F)s1 | . | . | . | . | + | . | .
Cc1ccc(OCC(=O)NN2C(=O)c3ccccc3C2=O)c(C)c1 | . | . | . | . | 436 | . | .
CCn1cc(C(=O)N(C)c2ccc(OC)cc2OC)c2cc(OC)c(OC)cc2c1=O | . | . | . | . | 415 | . | .
CN(C)C(=O)CSc1nc2ccc(N3C(=O)c4ccccc4C3=O)cc2s1 | . | . | . | . | 561.8 | . | .
COC(=O)c1ccc(Cl)c(NC(=O)CN(c2ccc(OC)cc2)S(=O)(=O)c2ccccc2)c1 | . | / | . | . | . | . | /
O=C(c1cccc(F)c1)N1CCN(c2cccc(C(F)(F)F)c2)CC1 | . | . | . | . | . | . | /
CC(C)Cc1cc(CN2CCC(CO)(Cc3ccccc3)CC2)[nH]n1 | . | . | . | . | 455 | . | .
CN(C)CCNC(=O)c1scc2c1CCCC2 | . | / | . | . | 824 | . | .
CCN(C(=O)CSc1nc2ccccc2c(=O)n1-c1ccc(C)cc1)C1CCS(=O)(=O)C1 (centres undefined) | . | . | . | . | . | . | /
CCN1CCN(CC(=O)Nc2cccc(C)c2C)C(=O)C1=O | . | . | . | . | 518 | . | .
CC(C)c1ccc(CN2C(=O)NC3(CCCCCC3)C2=O)cc1 | . | . | . | . | . | . | /
Cc1nc2ccccc2c2ncccc12 | . | . | . | . | 613.3 | . | .
O=c1[nH][nH]c(C(F)(F)F)c1C=NCc1cccs1 | . | . | . | . | + | . | .
COc1ccc(OC)c(C2=NS(=O)(=O)N(C)C(C(=O)Nc3ccc(F)cc3F)=C2)c1 | . | . | . | . | . | . | /
COc1ccccc1-c1sc2ccccc2c1-c1ccc2c(c1)OCO2 | . | . | . | . | 998 | . | .
O=Cc1ccccc1OCCN1CCCC1=O | . | . | . | . | 734.1 | . | .
COC(=O)[C@@]12CCCCN1[C@H](c1ccc(-c3ccc(C(C)=O)cc3)cc1)[C@@H]1C(=O)N(C)C(=O)[C@@H]12 | . | / | . | . | 737 | . | .
COc1ccc(-n2c(SCC(=O)NCC3CCCO3)nc3c(c2=O)SCC3)cc1OC (centres undefined) | . | . | . | . | 672 | . | .
CCCCNC(=O)Cn1c(=O)oc2cc(S(=O)(=O)N3CC(C)CC(C)C3)ccc21 (centres undefined) | . | . | . | . | . | . | /
C=CCNc1nc(-c2ccccc2)nc(-n2ccnc2)n1 | . | . | . | . | . | . | /
COc1ccc(CCC(=O)NNC(=S)Nc2cccc(C(C)=O)c2)cc1 | . | . | . | . | + | . | .
CCCC1(C(=O)OCC)NC(c2ccc(O)cc2)C2C(=O)N(c3ccc4c(c3)OCCO4)C(=O)C21 (centres undefined) | . | . | . | . | . | . | /
O=C1CN(C(=O)c2ccccc2F)C(c2ccccc2)c2cc(Cl)ccc2N1 (centres undefined) | . | . | . | . | 603 | . | .
c1coc(C2OCC3(CO2)COC(c2ccco2)OC3)c1 (centres undefined) | . | / | . | . | 523 | . | .
COCC(C)n1c(-c2ccc3c(c2)NC(=O)CO3)csc1=Nc1ccc(OC(F)F)cc1 (centres undefined) | . | . | . | . | 532 | . | .
SMILES | CHT PAM | NALP1 yeast inh | NALP3 yeast inh | Bfl-1 A1 inh | SUMO Mot1 rescue | CHT inh | Mot1 SUMO dose
COc1ccc(NC(=S)Nc2ccccc2OC)c(OC)c1 | . | . | . | . | 476 | . | .
COC(=O)c1ccccc1N(C)S(C)(=O)=O | . | . | . | . | 563 | . | .
CCOCCCNC(=O)C(c1ccc(OC)cc1)N(Cc1ccc2c(c1)OCO2)C(=O)CNC(C)=O (centres undefined) | . | . | . | . | 442 | . | .
CN1CCN(C2CCN(c3cccc(Cl)c3)CC2)CC1CCO (centres undefined) | . | . | . | . | . | . | /
CCN(CC)CCNC(=O)c1cn(CC)c2cc(N3CCN(C)CC3)c(F)cc2c1=O | . | . | . | . | . | . | /
CC(C)CC(c1nnnn1C1CCCC1)N1CCN(C(=O)c2ccco2)CC1 (centres undefined) | . | . | . | . | . | . | /
CCCCc1ccc(NC(=S)NCc2cccs2)cc1 | . | . | . | . | 573 | . | .
O=C(CN1C(=O)NC2(CCCCCC2)C1=O)NCc1ccccc1Cl | / | / | . | . | . | / | /
CCN1C(=O)[C@H]2[C@@H](c3ccc(-c4ccc(F)cc4)cc3)N3CCCC[C@@]3(C(=O)OC)[C@H]2C1=O | . | / | . | . | . | . | /
C=CCOc1ccccc1CNCCc1ccc(S(N)(=O)=O)cc1 | . | . | . | . | . | . | /
N#Cc1c(/N=C/c2ccco2)sc2c1CCC2 | . | . | . | . | . | . | /
O=C(CCN1C(=O)S/C(=C/c2ccccc2)C1=O)Nc1ccc(O)c(C(=O)O)c1 | . | . | . | . | 435.0 | . | .
COc1cc2ccccc2cc1C(=O)OCc1nc2ccsc2c(=O)[nH]1 | / | / | . | . | . | / | /
Cc1ccc(C)c(N2CCN(C(c3ccncc3)c3nnnn3Cc3ccccc3)CC2)c1 (centres undefined) | . | . | . | . | 422 | . | .
COc1ccc2c(Cl)c(C(=O)NN3CCN(C)CC3)sc2c1 | . | . | . | . | 586.7 | . | .
CCOC(=O)c1c(NC(=O)c2nn(CC)cc2Br)sc(C)c1C | . | . | . | . | . | . | /
CN(C)/C=C/C(=O)c1ccncc1 | . | . | . | . | 877 | . | .
C=CCNC(=O)c1cc(-c2cccnc2)nc2ccccc12 | . | . | . | . | 441 | . | .
CCOc1ccc(-c2cc(C(=O)NCCCN3CCCC3)c3ccccc3n2)cc1 | . | . | . | . | . | . | /
Cc1c(C(=O)N2CCCCC2)oc2ccc(Br)cc12 | . | / | . | . | . | . | /
CCC(NC(=O)c1ccccc1NC(=O)c1ccco1)C(=O)NC1CCCCC1 (centres undefined) | . | . | . | . | 381 | . | .
Cc1ccc(C(=O)CC(=O)c2ccccc2)cc1 | . | . | . | . | . | . | /
CCOC(=O)c1oc2cc(OC(C)=O)ccc2c(=O)c1-c1ccc(OC)c(OC)c1 | . | / | . | . | 510 | . | .
Cc1nnc(SCC(=O)N(C)c2ccccc2)n1-n1cccc1 | . | / | . | . | . | . | /
